Data as given in PubChem BioAssay (Tox21).
Active and inactive are the calls of the source. Entries that show only a call come without a potency. Unless noted, calls follow the shape of the dose curve; as a rule, active = well fitted curve in the direction sought with a large enough effect in the repeat runs; inconclusive = weak or mixed curves; inactive = no such curve, though single readings can be large; an effect the other way counts as inactive or inconclusive.

Key:
[1] = qHTS assay to identify small molecule antagonists of the thyroid receptor (TR) signaling pathway - cell viability counter screen (AID 743064); also: nearly all actives have a fitted effect of over 50% in size
In short: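 Same-well viability check: GH3.TRE-Luc cells stimulated with 1 nM T3 alongside test compound for 23.5 h, followed by CellTiter-Fluor fluorescence.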

[2] = qHTS assay to identify small molecule antagonists of the thyroid receptor (TR) signaling pathway (AID 743065); also: nearly all actives have a fitted effect of over 55% in size
In short: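 Antagonism measured as loss of luciferase signal in GH3 cells stably carrying a TRE-luciferase reporter, co-treated with compound and T3 (1 nM final) for 23.5 h at 37 C. Viability was read in the same well by CellTiter-Fluor.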

[3] = test system: thyroid hormone receptor (rat, GH3 cells); test: qHTS assay to identify small molecule agonists of the thyroid receptor (TR) signaling pathway (AID 743066; calls by dose curve)
[4] = molecular target: Estrogen receptor (Homo sapiens) (UniProt P03372); test: qHTS assay to identify small molecule antagonists of the estrogen receptor alpha (ER-alpha) signaling pathway (AID 743069; active = well fitted curve in the direction sought with a large enough effect in the signal ratio in the repeat runs, not every such curve was filed as active; inconclusive = weak or mixed curves, or effect the other way; inactive = no such curve, though single readings can be large or run the other way; the % refers to the signal ratio)
Sequence of Estrogen receptor (Homo sapiens) (P03372 whole entry, looked up): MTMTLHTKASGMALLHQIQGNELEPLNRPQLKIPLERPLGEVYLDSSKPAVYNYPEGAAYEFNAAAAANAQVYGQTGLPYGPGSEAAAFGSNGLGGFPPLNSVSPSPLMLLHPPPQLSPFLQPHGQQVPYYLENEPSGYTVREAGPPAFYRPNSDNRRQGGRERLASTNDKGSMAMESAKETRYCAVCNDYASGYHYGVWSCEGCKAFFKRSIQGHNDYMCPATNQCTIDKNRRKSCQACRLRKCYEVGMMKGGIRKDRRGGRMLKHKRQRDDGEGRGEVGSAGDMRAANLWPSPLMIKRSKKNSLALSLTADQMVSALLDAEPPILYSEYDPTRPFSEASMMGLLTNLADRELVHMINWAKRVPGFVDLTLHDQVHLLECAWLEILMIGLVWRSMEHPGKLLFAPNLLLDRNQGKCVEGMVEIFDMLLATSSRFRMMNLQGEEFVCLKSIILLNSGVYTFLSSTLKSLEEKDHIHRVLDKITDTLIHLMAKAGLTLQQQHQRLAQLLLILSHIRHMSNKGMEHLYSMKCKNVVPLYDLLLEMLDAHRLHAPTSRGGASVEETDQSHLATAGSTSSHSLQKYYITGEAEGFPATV
In short: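 Fluorescence intensity from a beta-lactamase FRET substrate served as the read-out. Cells: HEK293 with stably integrated ER-alpha-UAS-bla reporter. Agonist 17beta-estradiol was co-added with compounds; incubation 18 hr at 37C, substrate 2 hr at room temperature.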

[5] = qHTS assay to identify small molecule antagonists of the estrogen receptor alpha (ER-alpha) signaling pathway - cell viability counter screen (AID 743074; calls by dose curve; also: nearly all actives have a fitted effect of over 45% in size)
[6] = molecular target: Estrogen receptor (Homo sapiens) (UniProt P03372); test: qHTS assay to identify small molecule agonists of the estrogen receptor alpha (ER-alpha) signaling pathway (AID 743075; calls by dose curve; also: potency is read from the fitted curve at half-maximal effect)
[7] = molecular target: Estrogen receptor (Homo sapiens) (UniProt P03372); test: qHTS assay to identify small molecule agonists of the estrogen receptor alpha (ER-alpha) signaling pathway using the BG1 cell line (AID 743079); details: BG1Luc4E2 cells, ERE-luciferase agonist, 22 h; activation: at 70.3 µM (top of the series); also: nearly all actives have a fitted effect of over 20% in size; also: potency is read from the fitted curve at half-maximal effect
[8] = qHTS assay to identify small molecule antagonists of the estrogen receptor alpha (ER-alpha) signaling pathway using the BG1 cell line - cell viability counter screen (AID 743081);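 also: compound given together with 17beta-estradiol as the ER stimulus; nearly all actives have a fitted effect of over 45% in size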
Aromatase (Homo sapiens) = Aromatase (Homo sapiens) (UniProt P11511); test: qHTS assay to identify aromatase inhibitors (AID 743083); also: nearly all actives have a fitted effect of over 55% in size
Sequence of Aromatase (Homo sapiens) (P11511 whole entry, looked up): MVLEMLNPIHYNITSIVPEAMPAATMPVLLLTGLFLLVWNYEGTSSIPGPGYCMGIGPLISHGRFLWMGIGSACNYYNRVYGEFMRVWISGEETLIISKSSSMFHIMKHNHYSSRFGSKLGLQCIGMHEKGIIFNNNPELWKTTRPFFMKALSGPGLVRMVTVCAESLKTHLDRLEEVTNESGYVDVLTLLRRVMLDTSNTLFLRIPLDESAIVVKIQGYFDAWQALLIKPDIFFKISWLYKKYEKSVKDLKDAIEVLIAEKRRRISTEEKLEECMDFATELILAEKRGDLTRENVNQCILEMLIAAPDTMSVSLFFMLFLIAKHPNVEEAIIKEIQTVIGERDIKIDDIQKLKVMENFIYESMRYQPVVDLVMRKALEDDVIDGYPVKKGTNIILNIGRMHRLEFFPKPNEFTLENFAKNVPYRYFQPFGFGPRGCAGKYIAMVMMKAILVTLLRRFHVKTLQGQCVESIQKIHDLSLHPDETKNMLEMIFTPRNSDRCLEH

[9] = qHTS assay to identify small molecule antagonists of the estrogen receptor alpha (ER-alpha) signaling pathway using the BG1 cell line (AID 743080; calls by dose curve;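 also: BG1 cells stimulated with 17beta-estradiol alongside compound; nearly all actives have a fitted effect of over 25% in size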)
In short: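 Quantitative HTS on the Tox21 10K library: BG1 cells with endogenous ER-alpha and ERE-luciferase reporter, 17beta-estradiol stimulation, 21.5 h compound exposure, luminescence endpoint with parallel fluorescence cytotoxicity counter-read.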

Structure (SMILES) | Potency [1] | Potency [2] | Potency [3] | Potency [4] | Potency [5] | Potency [6] | Potency [7] | Potency [8] | Potency (Aromatase (Homo sapiens)) | Potency [9]
CCCC(=O)O[C@]1(C(=O)COC(C)=O)CC[C@H]2[C@@H]3C[C@H](F)C4=CC(=O)C=C[C@]4(C)[C@@]3(F)[C@@H](O)C[C@@]21C | inactive | inactive | inactive | inactive | inactive | inactive | inactive | inactive | inactive | –
CC1=C(/C=C/C(C)=C/C=C/C(C)=C/C=C/C=C(C)/C=C/C=C(C)/C=C/C2=C(C)C(=O)CCC2(C)C)C(C)(C)CCC1=O | inactive | inactive | inactive | inactive | inactive | 26.8 µM [inconclusive] (active) | 5.31 µM (active) | – | inactive | –
C[C@H](CSC(=O)c1ccccc1)C(=O)N1C[C@@H](Sc2ccccc2)C[C@H]1C(=O)O | inactive | inactive | inactive | inactive | inactive | inactive | inactive | inactive | inactive | inactive
CO[C@@H]1[C@@H](O[C@@H]2O[C@H](C)[C@@H](O[C@H]3C[C@@](C)(O)[C@@H](OC(=O)CC(C)C)[C@H](C)O3)[C@H](N(C)C)[C@H]2O)[C@@H](CC=O)C[C@@H](C)[C@@H](O)/C=C/C=C/C[C@@H](C)OC(=O)C[C@H]1O | inactive | inactive | inactive | inactive | inactive | inactive | 13.3 µM (active) | inactive | inactive | inactive
CCCOc1cc(N)ccc1C(=O)OCCN(CC)CC | inactive | inactive | inactive | inactive | inactive | inactive | inactive | – | inactive | inactive
CCC(C)(C)OC(=O)N[C@@H](Cc1c[nH]c2ccccc12)C(=O)N[C@@H](CCSC)C(=O)N[C@@H](CC(=O)O)C(=O)N[C@@H](Cc1ccccc1)C(N)=O | inactive | inactive | inactive | inactive | inactive | inactive | inactive | – | inactive | inactive
O=C1c2ccccc2C(=O)C1c1ccc(Cl)cc1 | inactive | inactive | inactive | inactive | inactive | inactive | inactive | – | inactive | inactive
C[C@H](O)[C@H](O)[C@H]1CNc2nc(N)[nH]c(=O)c2N1 | inactive | inactive | inactive | inactive | inactive | inactive | inactive | – | inactive | inactive
OC[C@H]1O[C@@H](O[C@H]2[C@H](O)[C@@H](O)[C@H](O)O[C@@H]2CO)[C@H](O)[C@@H](O)[C@@H]1O | inactive | inactive | inactive | inactive | inactive | inactive | inactive | inactive | inactive | inactive
COc1cc(C[C@@H]2NCCc3cc(O)c(O)cc32)cc(OC)c1OC | inactive | inactive | inactive | inactive | inactive | inactive | inactive | – | inactive | inactive
O=P(O)(O)C(O)(Cc1cnc2ccccn12)P(=O)(O)O | inactive | inactive | inactive | inactive | inactive | inactive | inactive | – | inactive | inactive
CC1CCC(NC(=O)N(CCCl)N=O)CC1 (stereo not given) | inactive | inactive | inactive | inactive | inactive | inactive | 26.6 µM (active) | inactive | inactive | –
O=P(O)(O)OC(Cn1cncn1)(Cn1cncn1)c1ccc(F)cc1F | inactive | inactive | inactive | inactive | inactive | inactive | inactive | – | inactive | inactive
O=C(CO)[C@@H](O)[C@H](O)[C@@H](O)C(=O)O | inactive | inactive | inactive | inactive | inactive | inactive | inactive | inactive | inactive | inactive
CC(C)[C@@H]1CC[C@@H](C)C[C@H]1OC(=O)c1ccccc1O | inactive | inactive | inactive | inactive | inactive | inactive | inactive | – | inactive | inactive
O=S(=O)(O)Oc1ccc(C(c2ccc(OS(=O)(=O)O)cc2)c2ccccn2)cc1 | inactive | inactive | inactive | inactive | inactive | inactive | inactive | – | inactive | inactive
CCOC(=O)O[C@]1(C(=O)COC(=O)CC)CC[C@H]2[C@@H]3CCC4=CC(=O)C=C[C@]4(C)[C@H]3[C@@H](O)C[C@@]21C | inactive | inactive | inactive | inactive | inactive | inactive | inactive | inactive | inactive | –
Cc1nnc(C(C)C)n1C1C[C@H]2CC[C@@H](C1)N2CC[C@H](NC(=O)C1CCC(F)(F)CC1)c1ccccc1 (stereo not given in full) | inactive | inactive | inactive | inactive | inactive | inactive | inactive | – | inactive | inactive
COc1ccc(/C=C/C(=O)OCCC(C)C)cc1 | inactive | inactive | inactive | inactive | inactive | inactive | – | inactive | inactive | –
OCC(O)COc1ccc(Cl)cc1 (stereo not given) | inactive | inactive | inactive | inactive | – | inactive | inactive | inactive | inactive | inactive
C[C@@](Cc1ccc(O)c(O)c1)(NN)C(=O)O | inactive | inactive | inactive | inactive | inactive | inactive | – | inactive | inactive | inactive
O=C(NOC[C@H](O)CO)c1ccc(F)c(F)c1Nc1ccc(I)cc1F | inactive | inactive | inactive | inactive | – | inactive | inactive | inactive | inactive | inactive
